In this assay the test system is VDR:RXRa (NR concentration 270 nM, RXRa partner concentration 90 nM). Briefly: PBM binding z-score (relative to random genomic background probes); higher = stronger binding; sequences stand for … in GC…GCGATTGACAGCGTAGAATGAAGG
How it is done:
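Protein-binding microarray (Agilent 4x180K custom design, double-stranded 60-nt probes: 5' GC cap, 34-nt variable region, 24-nt constant primer region; full probe sequence given). Purified or IVT nuclear receptor:RXRα heterodimers (3:1 NR:RXRα, mostly 270:90 nM) or homodimers were incubated for 1 h in PBS with 2% milk and no ligand, then detected with Alexa488 antibodies. Fluorescence from o1-orientation probes (~5 replicates averaged) was converted to z-scores against 500 random hg19 background probes. Variable regions are seed direct-repeat (DR0–DR5) sites, all their single-nucleotide variants and half-site ablations.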
As for GCGACTGGGGCATCAGCAGGTTACCAGAACTTAA, the PBM binding z-score was -0.205.

The sequence AATACAGGGTCATCGTAGTCCAGAGTACGCACAG displayed a PBM binding z-score of 5.65.

Sequence ATATGTAGGCTAGCTGGGGTCATTCAGACTAGGC registered a PBM binding z-score of 4.77.

ACTATTAGTAGAGACGAGGGCAACCGATAGGTTG gave a PBM binding z-score of 0.332. For TCTCGGAGGACACGAGGGTCAGAGCTTTCCAGAG the value was 1.7. For ATCTCTAGGTAAGACTCAGTTCAGTGAGGAACGC the value was 0.748; for TTTCGGAGGACACGAAGGTCAGAGCTTTCCAGAG, 2.47; for TCTGCTAGGTCAGTTGGTCAGCTTACGAGCTGCC, 0.0848.

Sequence GCTAGTTGGTCAGTACAAGGTCACACACCGGTCG showed a PBM binding z-score of 3.24. For CTCGAAAGGTCGATTGAGGTGAGTATACGGATAA the value was 3.76. For TCTAGTTGGTCACGGAGATCACACACGACGGGTA the value was 0.966. For ACAGAAAGGTGAGTGAAGGTAACTCAGCTGGACG the value was 0.368. On to GCTGCTAGGTCACCTGATGGTCAGCTAAAGCTCG, for which the PBM binding z-score stood at 1.31. For ACTAGCAGGACAAGTTTGGGTCACTCAAACAAAG the value was 0.698. For ATATGTAGGTTATCGGGTCGTTCAGTTTGCGCAT the value was 3.89; for ACTATTAGTTGAGACGAGGGCAACCGTTAGGTTG, 0.546. For ATACCAAGGAGATCGTGAGGTCGTTGATACTAAC the value was 1.44; for CGTCAAAGTTCACGGTAACGTAACAGAAAGCAGC, 4.74; for AGTCAAAGTTCAGGACGAGCTAACGTAAAGCACG, 1.8. AGTCAAAGTTCACTAGGTAACGCAAGATTCAGCT yielded a PBM binding z-score of 3.39. For TAGCCTAGGTCATTAGGCCAGTATAGTACGCATC the value was 1.69; for ATCGAAAGGACGAGGTGAGTATAGAGAAAGGGAA, -0.203; for TCTTGTAGATCCATAGAGGTTAAGAAAGTGCGCT, 1.69. Sequence CCTACTGGGCCAAACAGGTCATTGATGCCGATAA showed a PBM binding z-score of 2.82. For AATAAAGGGTCACTAGGCCAGAGTAGGTACGAAT the value was 4.04; for CGTCCCAGGTCAAGGTCAGTGAAAGAGACTCGAA, 3.85. AGAATGAGGTTATACGTCGATCAGGGAAGAAAGT: the PBM binding z-score is 1.29. For CCTGCTAGGTCATGGTCAGCTTATCTACAGTATG the value was 1.54. For GATACAGGGTCAAGGCCAGAGAACGCGTATTGAT the value was 3.99. ATATGTAGGTTATCGGGTCATTTAGTTTGCGCAT registered a PBM binding z-score of 4.24.

CCTATTAGTTGACCATAAGGGCAACCTAAGCTCG: the PBM binding z-score is 0.839. For AGAATGAGGGTAAGATCAGGGAAACAGAATACAT the value was -0.0914; for AATACAGTGTCACTAGGCCAGAGTAGGTACGAAT, -0.0369. For CCGACTGGGGCAAAGGTTACCATCCTCAGTACGA the value was 1.37; for TCGAGTAGGTTAGTCGGGACATTCAGCCAACATA, 1.19.

As for CGTTCAAGGTCAGAGAGGTCAGTGAATGCCGAGT, the PBM binding z-score worked out at 7.5. For TTTAGCAGGCCAGAGGGTCACTCAAGAGGTACGG the value was 1.55; for TCTATTAGTTGTAGGGCAACCGACGAGTCCGTTT, 0.713; for CGTCCAAGGACATAGGAGGTCAGTGAAGACAGAT, 2.2. For TGTCAAAGTTCAAAGGTAAGGTAAGTATCCACAC the value was 4.95.

(Values after the supplement of paper PMC6555819.)
